Data: PubChem BioAssay
Active and inactive are the calls of the source. The rule behind the calls is not given here.

Target: Pantothenate synthetase (Mycobacterium tuberculosis (strain ATCC 25618 / H37Rv)) (UniProt P9WIL5)
Assay: Recombinant Mtb pantothenate synthetase (PanC) inhibitors, coupled enzyme, confirmatory (AID 375);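 note: 0% = full reaction with vehicle and 100% = no enzyme background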
Conditions: coupled enzyme assay; at 10 µM, hits give high values

Pantothenate synthetase (Mycobacterium tuberculosis (strain ATCC 25618 / H37Rv)), sequence (P9WIL5 whole entry, looked up): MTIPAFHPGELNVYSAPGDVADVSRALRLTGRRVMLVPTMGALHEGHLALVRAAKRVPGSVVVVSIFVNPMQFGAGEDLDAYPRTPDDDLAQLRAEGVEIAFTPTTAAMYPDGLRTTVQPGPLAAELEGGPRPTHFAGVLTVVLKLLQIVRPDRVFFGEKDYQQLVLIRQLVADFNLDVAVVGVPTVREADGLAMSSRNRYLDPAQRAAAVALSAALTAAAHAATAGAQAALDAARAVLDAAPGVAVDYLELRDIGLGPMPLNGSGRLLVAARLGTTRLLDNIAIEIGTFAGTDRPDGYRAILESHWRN

| SMILES | inhibition |
| --- | --- |
| COc1ccc(C)cc1NC(=O)CN1CCN(S(=O)(=O)c2ccc(Cl)cc2)CC1 | 0% (inactive) |
| c1ccn2c(SCc3cn4ccsc4n3)nnc2c1 | 1% (inactive) |
| Cc1nc2ccccc2c(=O)n1NC(=O)c1ccc(F)cc1Cl | 5% (inactive) |
| Cc1cc(NC(=O)CCC(=O)N(CC2CCCO2)C(C(=O)NC2CCCC2)c2ccccc2C)no1 (configuration not stated) | 0% (inactive) |
| CCOC(=O)C1=C(CC)Nc2ccccc2N=C1NC(=O)Nc1ccccc1OC | 2% (inactive) |
| Cc1cc(C)n2cc(CSc3nnnn3C)nc2n1 | 0% (inactive) |
| COc1ccccc1-n1nnnc1SCc1ccccc1 | 3% (inactive) |
| COc1ccc(OC)c(C(=O)c2nc3c(n2O)CCCCC3)c1 | 0% (inactive) |
| COCCn1c(=O)[nH]c2cc(C(=O)N3CCN(Cc4ccc5c(c4)OCO5)CC3)ccc2c1=O | 0% (inactive) |
| O=C(NCc1cccnc1)c1ccccc1Br | 7% (inactive) |
| COC(=O)c1ccc2c(c1)C(=O)N(C1CCCCC1)C2=O | 9% (inactive) |
| CC1CCN(C(=O)Cn2c(=O)oc3ccccc32)CC1 | 0% (inactive) |
| CCCCCc1c(C)nc(Nc2nc(C)c3cc(OC)ccc3n2)[nH]c1=O | 0% (inactive) |
| CCCCOc1ccc(C(=O)Nn2cnnc2)cc1 | 1% (inactive) |
| O=C1c2ccccc2S(=O)(=O)N1Cc1nnc(-c2ccccc2Br)o1 | 0% (inactive) |
| O=C(NCCC1=CCCCC1)C1CCN(S(=O)(=O)c2cnc[nH]2)CC1 | 2% (inactive) |
| CCOC(=O)C1C2C=CC3(CN(c4cccc(Cl)c4)C(=O)C13)O2 (configuration not stated) | 0% (inactive) |
